Reference: PubChem BioAssay AID504710 (Sanford-Burnham Center for Chemical Genomics, 2011)
A number with no mark means an inactive call. Activity calls are given as the source filed them.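 Rule for the calls: active = inhibition reaching about 16% in any single replicate (limit read from the data); inactive = the rest.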

biological target: Hexokinase HKDC1 (Homo sapiens) (UniProt Q2TB90); assay: compounds lowering human HKDC1 activity – biochemical, single concentration, confirmation (AID 504710); conditions: recombinant HKDC1, G6PDH/diaphorase/resazurin fluorescence; at 20 µM; active compounds read high
Sequence (Q2TB90 whole entry, looked up): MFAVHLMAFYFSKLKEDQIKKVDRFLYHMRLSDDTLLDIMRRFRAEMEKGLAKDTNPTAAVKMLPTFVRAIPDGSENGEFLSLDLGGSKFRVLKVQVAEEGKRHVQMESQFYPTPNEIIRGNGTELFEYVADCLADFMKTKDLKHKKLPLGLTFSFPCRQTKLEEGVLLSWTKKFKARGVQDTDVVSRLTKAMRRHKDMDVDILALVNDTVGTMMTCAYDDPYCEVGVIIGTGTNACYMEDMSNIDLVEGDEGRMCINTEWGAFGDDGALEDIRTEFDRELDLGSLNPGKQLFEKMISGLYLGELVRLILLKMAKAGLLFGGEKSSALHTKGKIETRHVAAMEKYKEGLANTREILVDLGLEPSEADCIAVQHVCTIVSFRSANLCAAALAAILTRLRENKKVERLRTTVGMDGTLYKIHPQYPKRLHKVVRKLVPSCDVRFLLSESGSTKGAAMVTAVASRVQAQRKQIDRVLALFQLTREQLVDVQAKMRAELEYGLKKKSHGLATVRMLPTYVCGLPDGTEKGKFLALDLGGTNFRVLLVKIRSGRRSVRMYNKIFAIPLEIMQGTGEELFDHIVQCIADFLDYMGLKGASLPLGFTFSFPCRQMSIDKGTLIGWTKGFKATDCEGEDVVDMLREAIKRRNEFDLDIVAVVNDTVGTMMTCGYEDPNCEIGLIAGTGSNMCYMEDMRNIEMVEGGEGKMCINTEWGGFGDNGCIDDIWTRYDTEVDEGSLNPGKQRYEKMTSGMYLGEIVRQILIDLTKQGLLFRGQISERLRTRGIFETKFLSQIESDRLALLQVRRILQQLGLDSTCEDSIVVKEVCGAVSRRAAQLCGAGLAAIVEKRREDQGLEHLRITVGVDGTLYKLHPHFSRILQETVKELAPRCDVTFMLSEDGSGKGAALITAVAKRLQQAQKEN

SMILES	inhibition
O=C1C=C(Nc2ccccc2C(=O)O)c2ccccc2C1=O	44.3% (active)
Cc1ccc(SC2=C(N(C)C)C(=O)c3ccccc3C2=O)cc1	59.9% (active)
CCn1c2ccccc2c2nc3cc(S(=O)(=O)N4CCOCC4)ccc3nc21	-47.4%
CC(=O)Nc1ccc(C2=NNC(=Nc3ccc(S(=O)(=O)N4CCOCC4)cc3)SC2)cc1	-234%
O=c1[nH]c2ccccc2n2c(-c3ccccc3)nnc12	58.5% (active)
COC1=C(OC)C(=O)C(Sc2ccc3ccccc3c2)=CC1=O	71.3% (active)
Cc1ccccc1NC1=C/C(=N\S(=O)(=O)c2ccc(C(=O)O)cc2)c2ccccc2C1=O	71.3% (active)
COc1ccc2cc(CCNC(=O)c3ccc(S(=O)(=O)N4CCCC4)cc3)c(=O)[nH]c2c1	59.8% (active)
CCOC(=O)C1=C(Cc2ccc(OC)cc2)C(=O)c2ccccc2C1=O	55.8% (active)
O=C1C=CC(=O)c2c(O)c(CO)c(CO)c(O)c21	39.3% (active)
Oc1ccc(/C=N/NC(=S)Nc2cccnc2)c(O)c1	14.6% (active)
CC(=O)C1=C(c2cccc([N+](=O)[O-])c2)N(C(C)=O)n2c(C)nnc2S1	-387%
CCOC(=O)C1=C(c2ccc(OC)cc2)C(=O)c2ccccc2C1=O	75% (active)
O=C(COC(=O)c1n[nH]c2ccccc12)c1cccc(Br)c1	-30.5%
O=C1C(Cl)=C(Oc2ccccc2)C(=O)c2ccccc21	77.7% (active)
Cc1cc(C(F)F)n2ncc(C(=O)NCCc3ccc(Cl)cc3)c2n1	36.2% (active)
